From the supplement of paper PMC6555819

Key:
Experiment in all cases: PBM binding z-score (relative to random genomic background probes); higher = stronger binding; sequences stand for … in GC…GCGATTGACAGCGTAGAATGAAGG
[1] = test system: RARb homodimer (NR concentration 270 nM)
In short: (§1)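 Random background probes are the reference for binding z-scores. These scores derive from regression-normalized fluorescence on custom Agilent 4×180K protein-binding microarrays incubated 1 h with ligand-free nuclear receptor dimers. Binding was detected with antibodies against each partner (one per run).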

[2] = test system: RARg:RXRa (NR concentration 270 nM, RXRa partner concentration 90 nM)
In short: as §1

[3] = test system: RARg homodimer (NR concentration 270 nM)
In short: as §1

[4] = test system: RXRa DBDmut IVT, anti-RXR (DBD mutation: RXRa K156A/R161A, NR concentration 90 nM)
In short: as §1

[5] = test system: RXRa homodimer (NR concentration 180 nM)
In short: as §1

[6] = test system: THRa:RXRa (NR concentration 90 nM, RXRa partner concentration 90 nM)
In short: as §1

[7] = test system: THRa homodimer (NR concentration 90 nM)
In short: as §1

[8] = test system: VDR homodimer (NR concentration 270 nM)
In short: as §1

| Sequence | PBM binding z-score [1] | PBM binding z-score [2] | PBM binding z-score [3] | PBM binding z-score [4] | PBM binding z-score [5] | PBM binding z-score [6] | PBM binding z-score [7] | PBM binding z-score [8] |
| --- | --- | --- | --- | --- | --- | --- | --- | --- |
| AGAATGAGGTTATAAAGATCAGGGAATTGCGGTC | 0.868 | 1.15 | 0.986 | 1.35 | 1.92 | 2.14 | 0.473 | 1.01 |
| CCTCGGGGGACAGAAGGTCAGAGCTGTCCGCTTT | 3.57 | 4.6 | 4.23 | 0.388 | 2.83 | 3.31 | 0.175 | 0.0933 |
| GCGGACAGGTGAAACGCAGGTAACTCAGGGTGGC | 0.239 | 1.13 | 0.717 | -0.341 | 0.426 | 1.41 | -0.55 | -0.834 |
| GCGACTGGGGCAAAGCCGGTTACCATAAGGTTGG | 0.363 | -0.242 | 0.26 | -0.988 | -0.295 | 0.48 | -0.526 | -0.688 |
| TCGAGTAGGTTAGGGGCATTCAAAATGGCGTCGA | 0.918 | 0.367 | 0.48 | 0.614 | 0.622 | 1.06 | 0.276 | 1.43 |
| ATCTCTAGGTAACAAGTTAAGTGAAAGAGAGGAC | 0.585 | 0.726 | 0.704 | -0.00477 | 0.663 | 1.29 | 0.846 | 0.307 |
| TCTTGTGGATCAGCAGGTTAAGAAAGCTGGCCAA | 0.366 | -0.0321 | -0.331 | 0.589 | 0.119 | 0.227 | -0.125 | 0.0128 |
| CGAACTCGGTCAAGGACAGTGAATCTCCGCACGC | 1.7 | 1.95 | 2.98 | 0.656 | 0.345 | 2.15 | 1.37 | 0.261 |
| CCAGACAGGTGAGAAGGTAACTGAGCCTCGATTA | 0.357 | 0.527 | 0.335 | -0.107 | 0.0427 | 0.121 | -0.33 | -0.0729 |
| ACTAGCAGGCCAAGGGTCAGTCAAGATTAGTCCG | 3.52 | 3.02 | 2.76 | 0.119 | 2.52 | 1.75 | -0.147 | 0.29 |
| CAAACTAGGTCTAGGTCAAAGTCGGTTTGTGCCA | 2.76 | 2.15 | 2.3 | 0.796 | 1.83 | 2.9 | 1.64 | 1.1 |
| ACTATTAGTTGAGACGTGGGCAACCGATAGGTTG | -0.524 | -0.179 | 0.239 | -0.00277 | -0.275 | -0.642 | -1.02 | -0.369 |
| AATACAGGGTCACTAGGCGAGAGTAGGTACGAAT | 3.24 | 5.21 | 5.18 | 2.87 | 5.73 | 3.48 | 1.41 | 2.82 |
| TCATATAGGTACATGCTAGGTGAAAGTCCGATCT | 0.598 | 0.521 | 0.462 | 2.05 | 0.745 | 2.02 | 0.723 | 0.987 |
| CCGACTGGGGCATAAGGTTCCCATAAGCCAGCCC | -0.217 | -0.0298 | -0.0621 | -0.59 | -0.271 | -0.0053 | -0.165 | -0.209 |
| TCATATAGGTAAATGCTAGGTGAAAGTGCGATCT | 0.752 | 0.609 | 0.488 | 1.55 | 1 | 1.64 | 0.475 | 0.485 |
| TAGCCTAGGTCCTGCGGGCCAGTATAGTGTCGGC | -0.744 | -0.626 | -0.818 | -1.46 | -0.822 | -1.56 | -0.966 | -0.992 |
| GGAACGATGGCATTCGAGTTGATAGCATGGCGAT | -1.05 | -0.259 | -0.016 | -0.146 | -0.284 | 0.175 | -0.974 | -0.268 |
| GATACAAGGTCAAGGCCAGAGTACGCGTATTGAT | 4.63 | 5.82 | 6.11 | 2.63 | 5.5 | 3.88 | 2.35 | 2.41 |

| Sequence | PBM binding z-score [1] | PBM binding z-score [2] | PBM binding z-score [3] | PBM binding z-score [4] | PBM binding z-score [5] | PBM binding z-score [6] | PBM binding z-score [7] | PBM binding z-score [8] |
| --- | --- | --- | --- | --- | --- | --- | --- | --- |
| TCTAGTTGGTCACGGAGGTCACCCACGACGGGTA | 4.51 | 4.85 | 5.06 | 0.865 | 5.13 | 3.66 | 2.82 | 2.79 |
| CAAACTAGGTCAAGGTCATAGTCGGTTTGTGCCA | 4.91 | 5.78 | 6.44 | 2.95 | 5.54 | 4.38 | 3.83 | 4.29 |
| TGTTGTAGATCAAGCAGGTTAAGAAAGCCTGAGT | 0.0369 | -0.0637 | 0.062 | -1.02 | -0.024 | 0.0864 | -0.545 | -0.058 |
| CGAACTAGGTCAGAACAGGACCGTGAAGGATGAT | 1.66 | 2.43 | 3.01 | 0.494 | 1.17 | 1.56 | -0.264 | -0.342 |
| CAAACTAGGTTAAAGGTCAAAGTCGAGCCAACCA | 4.47 | 7.04 | 5.43 | 2.13 | 8.81 | 3.85 | 0.829 | 2.96 |
| TCATATAGGTAATACAGGTGAAAGGCGGCATCTA | 0.722 | 0.622 | 0.526 | 1.84 | 1.32 | 0.852 | 0.543 | 0.774 |
| ACTATTAGTCGACTTAGGGCAACCGATACGACGC | 0.58 | 0.342 | 0.707 | 0.415 | 0.416 | 1.09 | 0.02 | -0.338 |
| CGTCCAACGTCAGAGAGGTCAGTGAATGCCGAGT | 3.88 | 2.75 | 3.06 | 0.53 | 2.32 | 2.39 | 0.645 | 1.67 |
| CGTCAAAGTTCAAGGTAACGGAACAGAAAGCAGC | 3.7 | 5.46 | 6.41 | 4.07 | 4.74 | 2.84 | 1.14 | 2.84 |
| TTACCCAGGTGAGCTGAGGTCGTTGATCCAACTC | 1.17 | 0.816 | 0.509 | -0.172 | 1.19 | 4.32 | 1.8 | 2.27 |
| ATATGTAGGTTACATCCGGGTCGTTCAGGCTATG | 1.5 | 1.78 | 1.28 | 1.22 | 1.54 | 2.53 | 1.24 | 1.82 |
| CTCGAAAGGTCGTGCTCAGGTGAGTATACCAAAC | 2.75 | 5.07 | 3.86 | 2.05 | 4.63 | 4.17 | 1.08 | 1.2 |
| ACTAGCAGGCCTAGTTTGGGTCACTCAAACAAAG | 1.42 | 0.276 | 0.565 | -0.626 | 0.395 | 1.91 | 0.883 | 0.0469 |
| CCTGCTAGGTCATGGTCAGATAATCTACAGTATG | 3.05 | 3.94 | 4.66 | 1.69 | 3.04 | 3.1 | 1.49 | 0.43 |
| CGTCCAAGGTTATAGGAGGTCAGTGAAGACAGAT | 3.79 | 3.62 | 3.5 | 1.48 | 2.87 | 4.89 | 1.69 | 2.1 |
| TTACCAAGGCGAGCTGAGGTCGTTGATCCAACTC | 0.643 | 0.197 | -0.299 | 0.038 | 0.626 | 3.13 | 1.16 | 1.49 |
| CCGACTGGGGCAAGGTTACCCTAACGCACAGCCA | 1.51 | 0.945 | 1.06 | -0.485 | 1.08 | 1.47 | 0.84 | -0.188 |
| CAAACTAGGTCAGGAAAGGTCAAAGTCGAATGAC | 5.66 | 6.84 | 7.48 | 1.51 | 6.81 | 4.74 | 1.62 | 3.13 |
| CGTCCAAGGTCAAGGTCCGTGAAAGAGACTCGAA | 4.19 | 6.16 | 6.84 | 3.57 | 5.96 | 3.82 | 2.69 | 2.27 |

| Sequence | PBM binding z-score [1] | PBM binding z-score [2] | PBM binding z-score [3] | PBM binding z-score [4] | PBM binding z-score [5] | PBM binding z-score [6] | PBM binding z-score [7] | PBM binding z-score [8] |
| --- | --- | --- | --- | --- | --- | --- | --- | --- |
| TTACCAAGGTGAGCTGAGCTCGTTGATCCAACTC | -0.157 | -0.164 | -0.277 | -0.78 | 0.0974 | 1 | -0.222 | -0.959 |
| ATCTCTAGGTAACAAGTTCAGTGAGAGAGAGGAC | 1.86 | 1.4 | 1.54 | 0.761 | 0.903 | 1.49 | 0.878 | 2.81 |
| TCTCGGAGGACAGGAAAGGTCAGAGCTCGACATC | 4.65 | 4.1 | 4.39 | 0.817 | 3.83 | 3.25 | 0.943 | 0.606 |
| GCTGCTAGGTCAACTGATGGTCAGCAAAAGCTCG | 3.66 | 5.17 | 5.41 | 1.5 | 2.99 | 2.91 | 0.775 | 0.254 |
| TGATATAGGTAAAGGTGAAAGTCGAACGATATGA | 1.61 | 1.55 | 1.43 | -0.501 | 2.09 | 1.57 | -0.161 | -0.09 |
| CCGCCTGGGGCAAGGTTACCATAACGCACAGCCA | 1.52 | 1.06 | 1.1 | -0.994 | 0.987 | 1.3 | 0.7 | -0.0695 |
| TCTTGGAGGACACGAAGGTCAGAGCTTTCCAGAG | 3.54 | 3.23 | 3.69 | 0.774 | 1.83 | 2.89 | 0.692 | 1.13 |
| CCTACTGGGCCAAAAAGGTCATTGAGGCCGATAA | 4.37 | 4.72 | 4.17 | 0.821 | 4.63 | 3.4 | 0.793 | 3.39 |
| TCTATTAGTTGATTAGGGCAGCCGAAACAGCGGA | 0.418 | 0.585 | 0.628 | 1.14 | 0.439 | 0.393 | 0.285 | 0.654 |
| ATATGTAGGTTAGCTAGGGTCATTCAGACTAGGC | 3.17 | 3.33 | 2.68 | 1.24 | 3.71 | 5 | 2.64 | 3.63 |
| ACAGTCAGGTGATGAAGGTAACTCAGGCTATCAT | 0.23 | 0.23 | 0.365 | -0.243 | 0.405 | 1.19 | 0.0421 | -0.453 |
| CCTATTAGATGACCATAAGGGCAACCGAAGCTCG | 1.98 | 1.02 | 1.2 | 0.541 | 0.88 | 1.69 | 1.19 | 0.819 |
| TGTCAAAGTTCAAAAGTAACGTAAGTATCCACAC | 3.09 | 5.13 | 5.21 | 4.25 | 4.57 | 1.86 | -0.26 | 3.51 |
| AGTAAAAGTTCAGGACGAGGTAACGTAAAGCACG | 2.91 | 4.29 | 4.25 | 2.76 | 2.3 | 3.78 | 2.01 | 1.89 |
| GATACAGGGTCAAGGCCAGCGTACGCGTATTGAT | 3.63 | 5.27 | 4.55 | 2.14 | 5.61 | 3.53 | 1.43 | 1.31 |
| TCGAGTTGGTTAGTCGGGGCATTCAGCCAACATA | 0.0639 | -0.34 | -0.804 | 1.41 | -0.355 | 0.331 | -0.0261 | 0.871 |
| CCTACTGGGCCACGAAAAGTCATTGATTCAGTGA | 0.476 | 0.154 | 0.301 | -0.296 | -0.0607 | -0.0481 | -0.645 | -0.412 |
| ATCTCTAGGTGAAGATAGTTCAGTGAATGCAAAT | 1.19 | 1.16 | 1.27 | -0.299 | 0.687 | 1.24 | 0.00291 | 0.334 |
